Source: PubChem BioAssay
Only a sample is shown.
aSyn 5UTR act: Activators via SNCA 5'UTR binding, MLPCN; alpha-synuclein 5'UTR reporter, activators screen; activity score, % (tested at 7.5 µM), hits read low; hit rate 7.1% among 300,000; in the data active means activity score below about -60%
Each line names hits and unclear results; the compound was inactive in the other large screens.

COc1ccc(/C=C/C(=O)c2cc(Cl)ccc2O)c(OC)c1	aSyn 5UTR act -79.9
O=C(COC(=O)c1c(F)cccc1Cl)NC1CCCC1	aSyn 5UTR act -78
CNc1oc(-c2ccccc2)nc1C#N	aSyn 5UTR act -62.3
O=C(NCCCc1ccccc1)c1ccccc1	aSyn 5UTR act -167
COc1ccc(Cl)cc1C(=O)Nc1ccc(Br)c(C)n1	aSyn 5UTR act -78
O=C(Nc1ncc(Cc2cccc(Cl)c2Cl)s1)C1CCCO1 (stereo not given)	aSyn 5UTR act -128
N#CC(=C1CCCC1)c1nc(-c2ccccc2O)cs1	aSyn 5UTR act -209
CC(C)Sc1nnc(-c2c[nH]c3ccccc23)n1C	aSyn 5UTR act -110.5
C=CCSc1n[nH]c(-c2ccc(OC)cc2)n1	aSyn 5UTR act -165
COc1ccc(NC(=O)c2ccc3nc[nH]c3c2)cc1	aSyn 5UTR act -81.3
c1ccc(-c2nc3ccccc3o2)nc1	aSyn 5UTR act -70
O=C(Oc1cccc(/C=N/NC(=O)c2ccccn2)c1)c1ccc([N+](=O)[O-])cc1	aSyn 5UTR act -100
COCCN(C(C)=O)c1nnc(-c2ccccn2)s1	aSyn 5UTR act -66
O=C(NCCCc1ccccc1)c1ccc([N+](=O)[O-])cc1Cl	aSyn 5UTR act -82.7
Clc1ccc(Nc2nc3cccnc3s2)cc1	aSyn 5UTR act -144
Cc1ccc(NC(=O)c2ccc3c(c2)CCN3S(C)(=O)=O)cc1C	aSyn 5UTR act -111.6
COc1ccc(/C=C/C(=O)c2ccc(OC)cc2OC)cc1	aSyn 5UTR act -114.3
Cc1ccc2nc(SC(C)C(=O)N3CCCC3)[nH]c2c1 (stereo not given)	aSyn 5UTR act -75
O=S(=O)([N-]c1nc2ccccc2nc1-[n+]1ccc(-c2ccncc2)cc1)c1ccccc1	aSyn 5UTR act -105
COc1ccc(Cc2nc3ccc(C(=O)NC(C)C)cc3o2)cc1	aSyn 5UTR act -107.4
COc1cc2c(cc1NC(=O)Cc1ccc(C)cc1)oc1ccccc12	aSyn 5UTR act -130
COc1ccc2c(c1)CC/C(=C\c1ccc(C)o1)C2=O	aSyn 5UTR act -170
COc1ccc2oc(C(=O)NC(C)(C)C)c(C)c2c1	aSyn 5UTR act -138
Cc1cc(-c2nnc(SCC(=O)Nc3ccccc3C(F)(F)F)o2)c(C)n1-c1ccccc1	aSyn 5UTR act -69
CCc1ccc(OC(=O)Nc2ccccc2)cc1	aSyn 5UTR act -159
Cc1cc(C(=O)CSc2nc3ccccc3o2)c(C)n1CC1CCCO1 (stereo not given)	aSyn 5UTR act -138.0
O=C1CCN(Cc2ccccc2)CCN1CCSc1ccccc1	aSyn 5UTR act -78
COc1cccc(NC(=O)/C=C/c2ccccc2[N+](=O)[O-])c1	aSyn 5UTR act -202
Cn1nc([N+](=O)[O-])nc1Sc1nnc(-c2ccccc2)o1	none
O=C(Nc1cccnc1)c1ccc(-c2ccccc2)cc1	aSyn 5UTR act -163
N#CC1=C(N)OC2=C(CC/C2=C\c2ccccc2)C1c1ccccc1 (stereo not given)	aSyn 5UTR act -63.0
O=C(NCC1CCCO1)c1ccccc1-c1nc(-c2ccc(Cl)cc2)no1 (stereo not given)	aSyn 5UTR act -74
Cc1cc2nc(N)sc2cc1C	aSyn 5UTR act -64
COc1ccc(OC)c(Nc2nc(NCCO)c3ccccc3n2)c1	aSyn 5UTR act -68.4
CCOCCCNC(=O)/C(C#N)=C/c1cc(Br)c(O)c(Br)c1	aSyn 5UTR act -69
CCN(CC)c1ccc(C(=O)NNC(=O)c2cccn2C)cc1	aSyn 5UTR act -115
c1ccc(Sc2cccc3ccccc23)c(CNC2=NCCN2)c1	none
Cc1nc2ccccc2c(=O)n1/N=C/c1cn(-c2ccccc2)nc1-c1cccs1	aSyn 5UTR act -67.4
O=C(NCCCn1ccnc1)c1cc(-c2cccc(O)c2)on1	aSyn 5UTR act -64.6
CCCCCn1cnc2sc(CC)cc2c1=O	aSyn 5UTR act -169
CC1Cc2ccccc2N1C(=O)COc1ccc2c(c1)OCO2 (stereo not given)	aSyn 5UTR act -91
O=C(c1ccccc1)c1coc2c1C(=O)c1ccccc1C2=O	aSyn 5UTR act -80
O=[N+]([O-])c1ccc(N/N=C/c2ccccc2)c(F)c1	aSyn 5UTR act -151
CC1=NN(C(N)=S)C(=O)C1N=Nc1cccc(C)c1 (stereo not given)	aSyn 5UTR act -75
CN(C)/C=C(\C#N)C(=O)N/N=C/c1ccccc1	aSyn 5UTR act -69
O=C(Nc1ccc(C(=O)N2CCCCC2)cc1)Nc1cccc(Cl)c1	aSyn 5UTR act -81.6
Cc1cccc(C(=O)c2c(N)sc3c2CCC(C)C3)c1 (stereo not given)	aSyn 5UTR act -85
CCc1nnc(NC(=O)c2ccc(N(C)S(=O)(=O)c3ccccc3)cc2)s1	aSyn 5UTR act -129
O=C(Nc1ccc(N2CCOCC2)cc1)c1ccc([N+](=O)[O-])o1	aSyn 5UTR act -103
CC(C)n1cnc2cc(NCc3nc4ccccc4n3C)ccc21	aSyn 5UTR act -115.1
COc1ccc(-c2cc(-c3c(O)c(OC)c4occc4c3OC)[nH]n2)cc1OC	aSyn 5UTR act -71.0
CCCc1ccc(OCc2nc(-c3ccc(NC(=O)c4ccco4)cc3)no2)cc1	aSyn 5UTR act -119.2
CCOC(=O)c1cnc(SCc2ccc(C)cc2)nc1N	aSyn 5UTR act -179
CCCCc1c(O)nc(SCC(=O)c2ccccc2)[nH]c1=O	aSyn 5UTR act -87
Nc1nc(-c2ccc(Cl)cc2)nnc1-c1ccc(Br)cc1	aSyn 5UTR act -178
O=C(CNC(=O)c1ccc(F)cc1)c1ccc(Cl)cc1	aSyn 5UTR act -168
COc1ccc([C@@H](C)NC(=O)c2ccc3oc(C(C)C)nc3c2)cc1	aSyn 5UTR act -70.5
CC1CCN(C(=O)Nc2ccc3nsnc3c2)CC1	aSyn 5UTR act -126
Cc1ccccc1NC(=O)/C=C/c1cccs1	aSyn 5UTR act -119
COc1cccc(NC(=O)C(=O)NCCC2CCCCN2S(=O)(=O)c2cccs2)c1 (stereo not given)	aSyn 5UTR act -148
COC(=O)C(C(=O)OC)c1ccc(NC(=O)c2cccc(Cl)c2)cc1	aSyn 5UTR act -90
C/C(=N\NC(=O)c1ccn(C)n1)c1ccc(NC(=O)c2cccc(F)c2)cc1	aSyn 5UTR act -86
O=Cc1cc2ccccc2nc1SCc1ccc(Cl)cc1	none
COc1nc(-c2ccccc2)cc(-c2ccc3c(c2)OCO3)c1C#N	none
CCOc1ccc(C(=O)Nc2nnc(SCC(=O)NCC3CCCO3)s2)cc1 (stereo not given)	none
Cn1cnnc1SCc1ccc(-c2ccc(Br)cc2)o1	aSyn 5UTR act -72
O=C(NC(=S)Nc1cccc(F)c1)c1cccc([N+](=O)[O-])c1	aSyn 5UTR act -109.1
N#C/C(=C1/CCCCCN1)c1nc2ccccc2s1	aSyn 5UTR act -73
CC(C)CNS(=O)(=O)c1ccc(C(=O)Nc2ccc3c(c2)OCCO3)cc1	aSyn 5UTR act -98.3
Oc1ccc(Cl)cc1C1=NNC(c2ccc(Cl)cc2)C1 (stereo not given)	aSyn 5UTR act -90
O=c1c(-c2ccc([N+](=O)[O-])cc2)coc2c(O)c(O)ccc12	aSyn 5UTR act -90.9
O=C(Nc1cccc2nsnc12)c1ccc(-c2ccc(Br)cc2)o1	aSyn 5UTR act -157
Cc1cc(CN2CCCC(C(=O)Nc3ccc(-c4nc5ccccc5[nH]4)cc3)C2)n[nH]1 (stereo not given)	aSyn 5UTR act -121
CCOC(=O)C(C)Oc1cccc2c(=O)n(CC(=O)NCc3ccc4c(c3)OCO4)ccc12 (stereo not given)	none
O=C(Cc1ccc(N2CCNC2=O)cc1)N1CCCC(Nc2cccc(F)c2)C1 (stereo not given)	none
Cc1cccc(/C=C2/Sc3ccc(C(=O)NCCCN4CCOCC4)cc3NC2=O)c1	aSyn 5UTR act -69
O=C(/C=C/c1cccs1)Nc1nc(-c2ccccc2)cs1	aSyn 5UTR act -246
Cc1ccccc1NC(=O)Nc1nc2ccc(S(C)(=O)=O)cc2s1	aSyn 5UTR act -85
COc1ccc(Nc2sc(C(=O)Nc3cccc(Cl)c3)c(N)c2C(=O)Nc2ccccc2OC)cc1	aSyn 5UTR act -67
